# PubChem BioAssay (NCATS)
# Values joined by “and” are separate entries in the source; they are usually repeats but may differ in a detail not shown here. Identical values can stand only once. Results filed as inconclusive are left out. Active and inactive are the calls of the source. The call rests on the fitted dose curve; in most records, active means well fitted inhibition curve with a large enough effect; inconclusive means small, poorly fitted or top-dose-only effect; inactive means no such curve, though single readings can be large or run the other way.
# Molecular target: Cytochrome P450 2C9 (Homo sapiens) (UniProt P11712)
# Sequence (P11712 whole entry, looked up): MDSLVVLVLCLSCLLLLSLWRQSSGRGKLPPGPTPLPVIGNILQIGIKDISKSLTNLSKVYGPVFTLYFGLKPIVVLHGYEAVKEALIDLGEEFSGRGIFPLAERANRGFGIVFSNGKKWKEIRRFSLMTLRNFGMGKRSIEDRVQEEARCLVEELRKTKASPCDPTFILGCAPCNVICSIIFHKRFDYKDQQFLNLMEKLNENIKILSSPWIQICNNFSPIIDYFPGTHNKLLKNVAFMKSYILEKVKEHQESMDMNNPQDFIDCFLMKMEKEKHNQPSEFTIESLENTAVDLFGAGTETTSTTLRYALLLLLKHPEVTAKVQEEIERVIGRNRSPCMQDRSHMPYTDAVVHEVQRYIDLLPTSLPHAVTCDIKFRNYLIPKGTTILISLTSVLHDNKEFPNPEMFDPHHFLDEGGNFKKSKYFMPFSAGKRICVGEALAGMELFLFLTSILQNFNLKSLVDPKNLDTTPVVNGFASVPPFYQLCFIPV
# Experiment: qHTS Assay for Inhibitors and Substrates of Cytochrome P450 2C9 (AID 883); further: nearly all actives have a fitted effect of over 60% in size
# Conditions: recombinant CYP2C9, luciferin-H luminescence, 60 min; series mostly up to 11.4 µM; activity change, negative = inhibition: at the top concentration
# Procedure, shortened: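 Human CYP2C9 (10nM) with Luciferin-H at 100uM (its KM) in 25mM KPO4; compound preincubated 10 min at 37C, then NADPH regeneration for 60 min at 37C. Luciferin read by luminescence after detection reagent; normalized to 57uM sulphaphenazole as full inhibition.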
# On the % scale 0 is the no-effect control and ±100 the full control effect; potency means the concentration at half of the fitted maximal effect.
Structure (SMILES),Potency,"activity change, negative = inhibition"
CO[C@H]1COC(=O)C/C=C\[C@H](C)[C@@H](OC)COC(=O)[C@@H](C)COC(=O)C/C=C\[C@@H]1C,2.51 µM (active),–
CCCCCCC#CC1C=CC(OC(C)=O)C(COC(C)=O)O1 (stereo not given),–,-20.7% (inactive)
CCC1OCCC=CC1C (stereo not given),–,25% (inactive)
OCC1OC(c2ccccc2)C=CC1Oc1ccc(C2CCCC2)cc1 (stereo not given),–,13.4% (inactive)
COCOc1cc(OC)ccc1C(=O)/C=C\c1ccc2c(c1)OCO2,2.51 µM (active),–
O=Cc1ccc(OC2C=CC(C#Cc3ccccc3)OC2CO)cc1 (stereo not given),2.51 µM (active),–
COC(=O)NC(c1ccccc1)C(C(=O)OC)C(=O)OC (stereo not given),–,-18.7% (inactive)
CCOP(=O)(CC(C(C)=O)C(O)c1ccccc1)OCC (stereo not given),–,23.9% (inactive)
Cc1ccc(C#CC2C=CC(Oc3ccc4c(c3)OCO4)C(CO)O2)c(C)c1 (stereo not given),–,-6.88% (inactive)
CC1CCC2C(=O)N3C(CCC(C)[C@@H]3c3ccc(-c4ccco4)cc3)C(=O)N2C1c1cccc(N2CCCC2=O)c1 (stereo not given in full),–,-10.1% (inactive)
CCC/C=C/C1C(=O)C2OC2C2(OCC(CC)(CC)CO2)C1CO (stereo not given),–,9.12% (inactive)
CCCC/C=C/C(NC(=O)c1ccc(C(F)(F)F)cc1)c1ccccc1 (stereo not given),2 µM (active),–
CCCCCCC1=Cc2cc(OC)c(OC)cc2C(C2(C(=O)OCC)CCCC2=O)O1 (stereo not given),–,19% (inactive)
C/C=C/C1Oc2ccc(OC)cc2N2C(=O)C(C)C(OCOC)C12 (stereo not given),–,-29.8% (inactive)
C=C(C)C(O)C(CC/C=C(\C)C(=O)OCC)OC (stereo not given),–,-11.5% (inactive)
O=C1C=C[C@@H](O)[C@@H]2[C@H]3C(=O)N(c4ccc(F)cc4F)C(=O)[C@@H]3CC[C@@H]12,–,14.6% (inactive)
COC(=O)NC(CC(C)=O)c1ccco1 (stereo not given),–,21.2% (inactive)
CC(C)=NOCc1cccc(-c2cc(-c3ccccc3)no2)c1,3.98 µM (active),–
COC(=O)NC(/C(C(=O)OC)=C(\C)NCc1ccccc1)c1ccco1 (stereo not given),–,-14.5% (inactive)
CCOC(=O)OCC1OC(c2ccccc2)C=CC1Oc1cccc(N(C)C)c1 (stereo not given),–,-11.5% (inactive)

Structure (SMILES),Potency,"activity change, negative = inhibition"
CC1(C)OC(C(O)(c2cc(C(F)(F)F)cc(C(F)(F)F)c2)c2cc(C(F)(F)F)cc(C(F)(F)F)c2)C(C(O)(c2cc(C(F)(F)F)cc(C(F)(F)F)c2)c2cc(C(F)(F)F)cc(C(F)(F)F)c2)O1 (stereo not given),–,12.1% (inactive)
COC(=O)C1=C(C)N(Cc2ccccc2)C2=C(C(C)=O)C[C@@](O)(C(=O)OC)C(=O)N2C1c1ccccc1 (stereo not given in full),inactive,–
CCOC(=O)[C@]1(C(/C=C/c2ccco2)NC(=O)OC)CCCC1=O (stereo not given in full),–,-3.56% (inactive)
COC(=O)C/C=C/C(C)C(OCc1cccc(Br)c1)C(C)C(OC)C1CCCCC1 (stereo not given),2.51 µM (active),–
COC(=O)NC(c1cccs1)C(C(C)=O)C(=O)OC (stereo not given),–,-25.9% (inactive)
CCCNC(=O)OC[C@H]1O[C@@H](CCO/N=C\[C@@H](NS(=O)(=O)c2ccc(C)cc2)[C@H](C)/C=C\CC(=O)OC)C=C[C@@H]1Oc1ccc(OC)cc1,3.98 µM (active),–
C#CC(C)OC(=O)c1nnc2c3ccccc3n(COC)c2n1 (stereo not given),–,-18.4% (inactive)
Cc1ccc(OC2C(O)COC2/C=C/C#Cc2ccc(C(C)(C)C)cc2)cc1 (stereo not given),inactive,–
CC[C@@H](c1ccccc1)n1c(=O)n2n(c1=O)[C@H]1[C@H](O)[C@H]3O[C@@H]3/C(=N/OC/C=C(\C)CCC=C(C)C)[C@@H]1CC2,–,33.1% (inactive)
COC(=O)NC(c1ccc(F)cc1)C(C(C)=O)C(=O)OC (stereo not given),–,3.19% (inactive)
CC1CCC2C(=O)N3C(CCC(C)[C@@H]3c3ccc(Br)cc3)C(=O)N2C1c1ccc(Br)cc1 (stereo not given in full),3.16 µM (active),–
CC12C=C(/C=C/CCc3ccco3)C(C)(C1)C(CCc1ccco1)CC2=O (stereo not given),–,14.4% (inactive)
COC(=O)C1C(C)OC(=O)NC1c1ccccc1 (stereo not given),–,7.66% (inactive)
CCC(=O)CC(NC(=O)OC)c1ccc(F)cc1 (stereo not given),–,2.21% (inactive)
COC(=O)NC(CC(C)=O)c1cccc(C(F)(F)F)c1 (stereo not given),–,7.76% (inactive)
C=CC[C@@H]1C=C[C@@H](O/N=C\c2ccc(C(=O)N3[C@H](c4ccc(C)cc4)[C@@H](C)CC[C@H]3C(=O)OC)cc2)[C@@H](CO)O1,3.98 µM (active),–
C=C/C1=C/Cc2ccccc2C(C[N+](=O)[O-])C(C(=O)OC)(C(=O)OC)C1 (stereo not given),–,-12.4% (inactive)
CCCNC(=O)OC[C@@H]1O[C@H](CCO/N=C\c2ccc(C(=O)N3[C@H](c4ccc(C)cc4)[C@@H](C)CC[C@H]3C(=O)OC)cc2)C=C[C@@H]1Oc1ccc(OC)cc1,3.98 µM (active),–
CO[C@H]1COC(=O)C/C=C\[C@H](C)[C@@H](OC)COC(=O)[C@H](C)COC(=O)C/C=C\[C@@H]1C,–,36.4% (inactive)
COC(=O)C/C=C1\c2ccccc2C(OC)C1C (stereo not given),–,4.3% (inactive)

# Molecular target: Cytochrome P450 3A4 (Homo sapiens) (UniProt P08684)
# Sequence (P08684 whole entry, looked up): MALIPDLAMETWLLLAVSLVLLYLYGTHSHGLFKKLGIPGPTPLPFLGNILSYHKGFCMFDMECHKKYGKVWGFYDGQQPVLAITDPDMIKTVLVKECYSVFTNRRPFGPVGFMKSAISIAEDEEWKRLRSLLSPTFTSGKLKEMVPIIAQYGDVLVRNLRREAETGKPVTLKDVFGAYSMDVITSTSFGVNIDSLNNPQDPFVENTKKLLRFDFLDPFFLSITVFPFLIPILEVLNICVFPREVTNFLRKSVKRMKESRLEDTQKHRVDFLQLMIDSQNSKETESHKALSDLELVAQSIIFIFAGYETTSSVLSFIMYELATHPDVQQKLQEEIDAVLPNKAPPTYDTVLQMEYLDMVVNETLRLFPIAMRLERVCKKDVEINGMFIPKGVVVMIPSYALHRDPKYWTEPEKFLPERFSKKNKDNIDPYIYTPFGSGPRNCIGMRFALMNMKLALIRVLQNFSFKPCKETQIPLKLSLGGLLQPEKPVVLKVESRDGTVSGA
# Experiment: qHTS Assay for Inhibitors and Substrates of Cytochrome P450 3A4 (AID 884); further: nearly all actives have a fitted effect of over 50% in size
# Conditions: recombinant CYP3A4, Luciferin-PPXE luminescence; series mostly up to 57.1 µM; activity change, negative = inhibition: at the top concentration
# Procedure, shortened: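 20 nM human CYP3A4 with 25 uM Luciferin-PPXE (at KM) in 200 mM KPO4, preincubated 10 min with compound; NADPH regeneration started a 60 min RT reaction. Luciferin detected by luminescence, normalized to 57 uM ketoconazole as full inhibition.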
Structure (SMILES),"activity change, negative = inhibition",Potency
CCC1OCCC=CC1C (stereo not given),-15% [at 11.4 µM] (inactive),–
OCC1OC(c2ccccc2)C=CC1Oc1ccc(C2CCCC2)cc1 (stereo not given),-14.3% [at 11.4 µM] (inactive),–
CCOP(=O)(CC(C(C)=O)C(O)c1ccccc1)OCC (stereo not given),-15.8% [at 11.4 µM] (inactive),–
Cc1ccc(C#CC2C=CC(Oc3ccc4c(c3)OCO4)C(CO)O2)c(C)c1 (stereo not given),-16.9% [at 11.4 µM] (inactive),–
CC1CCC2C(=O)N3C(CCC(C)[C@@H]3c3ccc(-c4ccco4)cc3)C(=O)N2C1c1cccc(N2CCCC2=O)c1 (stereo not given in full),13.4% [at 11.4 µM] (inactive),–
C=C(C)C(O)C(CC/C=C(\C)C(=O)OCC)OC (stereo not given),-25.2% [at 11.4 µM] (inactive),–
O=C1C=C[C@@H](O)[C@@H]2[C@H]3C(=O)N(c4ccc(F)cc4F)C(=O)[C@@H]3CC[C@@H]12,-59.6% [at 11.4 µM] (inactive),–
COC(=O)NC(CC(C)=O)c1ccco1 (stereo not given),-19.2% [at 11.4 µM] (inactive),–
COC(=O)NC(/C(C(=O)OC)=C(\C)NCc1ccccc1)c1ccco1 (stereo not given),-20.3% [at 11.4 µM] (inactive),–
CC1(C)OC(C(O)(c2cc(C(F)(F)F)cc(C(F)(F)F)c2)c2cc(C(F)(F)F)cc(C(F)(F)F)c2)C(C(O)(c2cc(C(F)(F)F)cc(C(F)(F)F)c2)c2cc(C(F)(F)F)cc(C(F)(F)F)c2)O1 (stereo not given),-21% [at 11.4 µM] (inactive),–
CCOC(=O)[C@]1(C(/C=C/c2ccco2)NC(=O)OC)CCCC1=O (stereo not given in full),-21.5% [at 11.4 µM] (inactive),–
CCCNC(=O)OC[C@H]1O[C@@H](CCO/N=C\[C@@H](NS(=O)(=O)c2ccc(C)cc2)[C@H](C)/C=C\CC(=O)OC)C=C[C@@H]1Oc1ccc(OC)cc1,–,3.16 µM (active)
C#CC(C)OC(=O)c1nnc2c3ccccc3n(COC)c2n1 (stereo not given),-23.2% [at 11.4 µM] (inactive),–
Cc1ccc(OC2C(O)COC2/C=C/C#Cc2ccc(C(C)(C)C)cc2)cc1 (stereo not given),-23% [at 11.4 µM] (inactive) and -25.5% [at 11.4 µM] (inactive),–
COC(=O)NC(c1ccc(F)cc1)C(C(C)=O)C(=O)OC (stereo not given),-15% [at 11.4 µM] (inactive),–
CC12C=C(/C=C/CCc3ccco3)C(C)(C1)C(CCc1ccco1)CC2=O (stereo not given),-9.62% [at 11.4 µM] (inactive),–
COC(=O)C1C(C)OC(=O)NC1c1ccccc1 (stereo not given),-16.6% [at 11.4 µM] (inactive),–
CCC(=O)CC(NC(=O)OC)c1ccc(F)cc1 (stereo not given),-17.9% [at 11.4 µM] (inactive),–
COC(=O)NC(CC(C)=O)c1cccc(C(F)(F)F)c1 (stereo not given),-14.1% [at 11.4 µM] (inactive),–
COC(=O)C/C=C1\c2ccccc2C(OC)C1C (stereo not given),-21.3% [at 11.4 µM] (inactive),–
